Assay results reported in PubChem BioAssay.
Calls of active or inactive are those of the source.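 The calls were made as follows, unless noted: active = compound that reduces growth-factor-driven endothelial tube area in a mixed cell culture, no cutoff stated; inactive = the rest.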

Legend:
[1] = P. berghei load reduction in hepatocytes – cell-based, HepG2, luciferase luminescence, HepG2 viability, primary screen (AID 624349; in the data active = parasite load remaining mostly below about 12%, no sharp cut-off; inactive = mostly above about 10%;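 also: 100% = mean of DMSO negative control wells on the same plate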); details: P. berghei liver stage in HepG2, luciferase luminescence, concentration not given here; parasite load remaining: stronger effect = lower value; viability: measured here: HepG2 viability without parasites
[2] = Wnt pathway potentiators raising nuclear beta-catenin – imaging, WNT3A-conditioned medium, mouse C2C12, NPC library, primary screen (AID 1117326; in the data active = nuclear beta-catenin stimulation mostly above about 4.2%, no sharp cut-off; inactive = mostly below about 10%); details: stronger effect = higher value
[3] = stimulators of insulin release from INS-1E, primary screen, cell-based, 5 mM glucose, NPC library (AID 1117329;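 active = compound raises insulin release from rat beta cells at 5 mM glucose, no numeric limit stated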); details: rat INS-1E insulin secretion, at 10 µM, stronger effect = higher value
[4] = growth inhibition of GSK3B-pretreated HCT116 cells – cell-based, CellTiter-Glo, 0.2 to 20 µM (AID 1117336;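 active = compounds lowering colon cancer cell viability after pretreatment blocking the GSK3B kinase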); details: HCT116 viability after GSK3B inhibitor, at 20 µM, stronger effect = higher value
[5] = inhibition of endothelial tube formation, primary screen, imaging, VEGF stimulated, CD31 staining, tube area, NPC library (AID 1117340); details: VEGF-stimulated ADSC/ECFC co-culture, at 10 µM, stronger effect = higher value
[6] = GLP1 release stimulators, primary, NCI-H716, NPC library (AID 1117341;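 active = compound raises GLP1 secretion from the human gut endocrine cells, with no numeric limit stated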); details: NCI-H716 cells, at 10 µM, stronger effect = higher value
[7] = HCT116 colon cancer cell growth inhibition, primary screen, CellTiter-Glo luminescence, NPC library (AID 1117342;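 active = compounds that lower survival of HCT116 colon cancer cells in the luminescence readout, no numeric limit stated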); details: at 20 µM (top of the series)
[8] = reduced SW480 viability measured with CellTiter-Glo, NPC library, primary (AID 1117343;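 active = compounds that lower viability of the colon cancer cells in the luminescence readout, with no numeric limit stated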); details: CellTiter-Glo luminescence; at 20 µM (top of the series) unless noted
[9] = NPC library primary testing for decreased DLD-1 cell viability via CellTiter-Glo (AID 1117346;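 active = compounds that lower survival of DLD-1 colon cancer cells in the luminescence readout, no cutoff given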); details: DLD-1 viability, CellTiter-Glo luminescence; at 20 µM (top of the series)
[10] = EMT-state selective cytotoxicity in co-culture – imaging, PC-3E GFP, TEM4-18 mCherry, primary screen (AID 1345086;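 active = compounds killing one labelled cell type while sparing the other, by normalised counts and ratio limits, not self-fluorescent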;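 as to all read-outs here: cells exposed to compound for 72 h before imaging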;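 as to red/green cell ratio (normalised): normalised mesenchymal count divided by normalised epithelial count so high means epithelial killing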); details: PC-3E GFP / TEM4-18 mCherry co-culture, imaging cell counts, at 1 µM; for red/green cell ratio (normalised): actives lie on both sides, counts scaled to control wells, 1 = unselective
[11] = viability loss with induced miR-34 in A549 – imaging, A549 dox-inducible miR-34, nuclei and caspase counts, primary screen (AID 1347080;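 active = compounds whose cell count with miR-34 switched on is under 0.7 times the count with it off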); details: A549 miR-34 inducible, Hoechst nuclei count, 48 h
[12] = molecular target: NAD(+) hydrolase SARM1 (Homo sapiens) (UniProt Q6SZW1); experiment: blocking NAD cleavage by SARM1 SAM-TIR – cell lysate, NAD-Glo luminescence (AID 1508614;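 active = compound whose remaining NAD level is above about 45 nM, limit read from the data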;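 also: higher remaining NAD means stronger inhibition of SARM1 NADase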); details: SAM-TIR HEK293T lysate NADase, at 1 µM, stronger effect = higher value
[13] = measured here: epithelial PC-3E GFP cell survival
[14] = measured here: mesenchymal TEM4-18 mCherry cell survival
[15] = stronger effect = lower value, cell number ratio, induced over uninduced
[16] = measured here: relative caspase fold change +Dox/-Dox
[17] = measured here: total cells with miR-34 induction, stronger effect = lower value
[18] = measured here: total cells without miR-34 induction

NAD(+) hydrolase SARM1 (Homo sapiens), sequence (Q6SZW1 whole entry, looked up): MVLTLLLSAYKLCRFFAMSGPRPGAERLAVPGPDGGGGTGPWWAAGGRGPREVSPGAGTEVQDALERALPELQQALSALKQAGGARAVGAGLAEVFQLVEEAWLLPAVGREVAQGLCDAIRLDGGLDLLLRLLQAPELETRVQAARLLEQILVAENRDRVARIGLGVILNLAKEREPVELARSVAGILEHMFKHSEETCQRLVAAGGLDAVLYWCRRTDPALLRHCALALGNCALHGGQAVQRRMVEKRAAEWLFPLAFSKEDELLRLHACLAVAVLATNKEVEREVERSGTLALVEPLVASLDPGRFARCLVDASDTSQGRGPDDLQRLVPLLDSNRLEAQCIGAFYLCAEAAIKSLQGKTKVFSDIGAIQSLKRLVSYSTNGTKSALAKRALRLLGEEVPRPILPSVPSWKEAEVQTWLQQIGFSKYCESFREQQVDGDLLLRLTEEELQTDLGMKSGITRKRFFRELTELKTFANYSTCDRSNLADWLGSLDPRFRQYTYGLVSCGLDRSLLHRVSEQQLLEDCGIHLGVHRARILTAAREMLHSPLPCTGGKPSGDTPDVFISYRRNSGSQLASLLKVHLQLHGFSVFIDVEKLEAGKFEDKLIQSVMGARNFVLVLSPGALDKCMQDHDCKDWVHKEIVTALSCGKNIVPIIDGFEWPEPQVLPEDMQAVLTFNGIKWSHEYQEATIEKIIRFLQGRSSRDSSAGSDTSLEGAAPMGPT

Row | Compound | parasite load remaining [1] | viability [1] [%] | nuclear beta-catenin stimulation ([2]; at 10 µM) | nuclear beta-catenin stimulation ([2]; stimulation, at 2 µM) [%] | insulin secretion stimulation [3] | viability decrease [4] | tube area decrease [5] | GLP1 secretion stimulation [6] | inhibition of viability [7] | viability decrease (inhibition) [8] | viability decrease (inhibition) [9] | red/green cell ratio (normalised) [10] | normalised cell number [10, 13] | normalised cell number [10, 14] | fold change [11, 15] | fold change [11, 16] | cell count [11, 17] | cell count [11, 18] | remaining NAD [12]
1 | O=C(Nc1ccc(C(=O)O)c(O)c1)c1ccccc1 | 47.9% (inactive) | 101 | 0.3% (inactive) | 0.4 | -1.2% (inactive) | 1.7% (inactive) | 7.2% (inactive) | -0.4% (inactive) | -1.1% (inactive) | 74.5% (active) | 0.8% (inactive) | 1.04 (inactive) | 0.89 | 0.92 | 0.856 (inactive) | 5.2 | 11700 | 13700 | 10 nM (inactive)
2 | NC(=O)C1(N2CCCCC2)CCN(CCCC(=O)c2ccc(F)cc2)CC1 |  |  | -0.9% (inactive) | -2 | -0.5% (inactive) | -17.7% (inactive) | 11.1% (inactive) | 2.8% (inactive) | 15.3% (inactive) | 12.8% (inactive) | -5.9% (inactive) | 0.88 (inactive) | 1.16 | 1.02 | 0.938 (inactive) | 0.733 | 8980 | 9580 | 10 nM (inactive)
3 | CC1=C(C/C=C(\C)CCC[C@H](C)CCC[C@H](C)CCCC(C)C)C(=O)c2ccccc2C1=O | 21.8% (inactive) | 93.1 | 0.3% (inactive) | -0.8 | -2.6% (inactive) | -3.55% (inactive) | 23.9% (inactive) | 2.3% (inactive) | -10.9% (inactive) | -45.3% (inactive) | -6.65% (inactive) | 1.1 (inactive) | 0.92 | 1.01 | 0.94 (inactive) | 3.52 | 11600 | 12300 | 10 nM (inactive)
4 | O=C1c2ccccc2C(=O)C1c1ccc(Br)cc1 | 54.8% (inactive) | 105 | 2.7% (inactive) | 1.3 | 4.3% (inactive) | 52.2% (active) | 31.1% (inactive) | -0.4% (inactive) | 61.7% (active) | 67.2% (active) | 26.1% (inactive) | 0.9 (inactive) | 0.94 | 0.85 | 0.831 (inactive) | 3.92 | 10800 | 13100 | 10 nM (inactive)
5 | OC1C(O)C(O)C(O)C(O)C1O (stereo not drawn) | 41.7% (inactive) | 104 | 2.8% (inactive) | 0.4 | 0.4% (inactive) | -3.8% (inactive) | 3% (inactive) | -2.7% (inactive) | 3.1% (inactive) | 4.8% (inactive) | 0.6% (inactive) | 1.17 (inactive) | 0.97 | 1.13 | 0.895 (inactive) | 0.941 | 11600 | 12900 | 10 nM (inactive)
